# HP1b binding inh = inhibitors of HP1-beta chromodomain binding to methylated histone tails; AlphaScreen HP1-beta / biotin-H3K9me3 peptide binding; Potency, µM (doses to about 114 µM), without a hit: top-dose activity change, negative = inhibition, usual class: inhibitors; P83916; 390,000 compounds, 0.56% hits; further: nearly all actives have a fitted effect of over 70% in size
#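 AlphaScreen: HP1-beta (50 nM) preformed 30 min with biotin-H3(1-18)K9me3 peptide (50 nM) in PBS pH 7.4, 0.01% Tween-20. Compound added for 30 min at RT, then streptavidin donor/nickel chelate acceptor beads (10 ug/mL) for 30 min.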
# Sfp inh = blocks B. subtilis Sfp PPTase activity; Biochemical Sfp PPTase activity, qHTS; AID 1490; 310,000 compounds, 3.5% hits; Q9F4F7; Potency, µM, for inactives: largest response in the series, negative = inhibition, actives largely listed as inhibitors;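 further: the enzyme is Sfp with the accession as filed and its product quenches rhodamine fluorescence; 0% = enzyme reaction without inhibitor and -100% = no enzyme wells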
#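 Compounds were incubated with enzyme (final 15 nM) for 15 min at room temperature before substrate addition started the reaction. Fluorescence at 525 nm excitation, 598 nm emission was recorded immediately and after 30 minutes.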
# G9a inh = inhibitors of human histone lysine methyltransferase G9a; Q96KQ7; G9a H3K9 monomethylation, AlphaScreen, 2 h; Potency, µM (top dose mostly 102 µM), for inactives: at the highest dose activity, negative = inhibition, most hits filed as inhibitors; 350,000 compounds, 8.8% hits; AID 504332; further: on the % scale 0 is the no-effect control and ±100 the full control effect; nearly all actives have a fitted effect of over 75% in size
#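 Chemiluminescent proximity detection of H3K9 monomethylation, read after 10 min bead incubation in the dark. Reaction: 20 nM G9a, 500 nM biotin-H3K9 peptide, 20 uM SAM cofactor, 2 h, room temperature, following 15 min enzyme-compound preincubation.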
# BAZ2B block = inhibitors of human BAZ2B bromodomain; Q9UIF8; AlphaScreen BAZ2B-H3K14Ac peptide displacement; Potency, µM (titrated, usually from 114 µM), for inactives: top-dose activity change, negative = inhibition, usual class: inhibitors; 360,000 compounds, 4.4% hits; AID 504333; further: on the % scale 0 is the no-effect control and ±100 the full control effect; nearly all actives have a fitted effect of over 60% in size
#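 Inhibition is scored as reduced AlphaScreen emission. The BAZ2B/b-H3(5-23)K14Ac complex (50 nM each) in PBS pH 7.4, 0.01% Tween-20 meets compound (up to 110 uM) for 30 min at RT before bead addition.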
# PLK1 PBD inh = inhibitors of human PLK1 polo-box domain binding. Potency, µM, inactives show max response, negative = inhibition, usual class: inhibitors. Plk1 PBD binding of FITC phosphopeptide, fluorescence polarization. AID 720504. P53350. 360,000 compounds, 2.8% hits; further: series mostly up to about 57 µM; on the % scale 0 is the no-effect control and ±100 the full control effect; nearly all actives have a fitted effect of over 65% in size
# JMJD2A Tudor = blocks the human JMJD2A Tudor domain | O75164 | AlphaScreen JMJD2A-Tudor / H3K4me3 peptide binding | Potency, µM (doses to about 114 µM), for the others: at the highest dose activity change, negative = inhibition, hits mostly inhibitors | 390,000 compounds, 4.4% hits | AID 504339; further: on the % scale 0 is the no-effect control and ±100 the full control effect; nearly all actives have a fitted effect of over 50% in size
# An asterisk follows results filed as active; ? = inconclusive; . = no result given; [ ] = remark or other dose. Shown are actives, neighbours in structure and some others; about 12% of the full set was active somewhere. The call rests on the fitted dose curve; in most records, active means well fitted curve in the direction sought with a large enough effect; inconclusive means small, poorly fitted or top-dose-only effect, or another doubt; inactive means no such curve, though single readings can be large; an effect the other way counts as inactive or inconclusive. Potency means the concentration at half of the fitted maximal effect.
SMILES,HP1b binding inh,Sfp inh,G9a inh,BAZ2B block,PLK1 PBD inh,JMJD2A Tudor
O=[N+]([O-])c1ccc(-c2cn(-c3ccccc3)c(=S)[nH]2)cc1,10%,-11%,?,5%,-11%,-13%
COC(=O)C1=C(C)N(c2ccc(C(=O)OC)cc2)C(=O)C1,10%,-2%,-27%[12.7 µM],1%,-10%,-18%
CCOc1ccc(S(=O)(=O)Nc2cc(SCC(=O)O)c(O)c3ccccc23)cc1,13µM*,-84%,?,50µM*,1.7µM*,22µM*
Nc1nc(Sc2ccc(C(F)(F)F)cn2)n[nH]1,25%,1%,?,1%,?,-11%
Cc1ccc(Sc2cnc(N)nc2C)cc1,-21%,4%,6%,-10%,27µM*,?
O=C(OCc1ccccc1)c1cccnc1Cl,37%,10%,37%,18%,0%,25%
COc1ccc(C)cc1S(=O)(=O)Nc1ccc2c(c1)N(C(C)=O)CCC2,15%,.,-12%,-6%,-14%,-25%
COc1ccc(CC(=O)N2CCc3cc(OC)c(OC)cc3C2COc2ccc(F)cc2)cc1 (centres undefined),9%,.,-6%[59 µM],?,.,?
O=S(=O)(Nc1ccc(N2CCOCC2)cc1)c1ccc(Cl)s1,18%,8%,?,-10%,0%,-27%
CCN1C(=O)N[C@@H](CCc2ccccc2)C(C(C)=O)=C1C,11%,5%,.,.,27µM*,?
Cc1cccc(N2C(=O)CCSC23C(=O)N(Cc2ccc(F)cc2)c2ccccc23)c1 (centres undefined),0%,.,-42%[59 µM],-10%[57.1 µM],.,-34%
CC1CCN(CCCCOc2ccc(Br)cc2)CC1,-46%,-18%,?,-36%,8%,5µM*
Cc1cccc2sc(N(Cc3cccnc3)C(=O)C3CCCCC3)nc12,61%,.,-4%[59 µM],12%,.,8%
CN(C)c1ccc(Nc2nc(N)c3ccccc3n2)cc1,32µM*,25µM*,10µM*,14µM*,-7%,40µM*
CC(C)c1ccc(C(=O)Nc2cccc3cccnc23)cc1,147%,.,68%[59 µM],120%,.,112%
N=C1C(c2ccccc2)=C(O)CN1CCO,0%,-21%,1%,8%,24µM*,-20%
C[N+]1=C(/C=C/Nc2ccccc2Cl)C(C)(C)c2ccccc21,-21%,-15%,7.9µM*,-34%,-11%,?
COc1ccc(-c2[nH]c(-c3ccc(O)cc3)nc2-c2ccccc2)cc1,-22%,.,?,10µM*,.,63µM*
Cc1cc(NC(=O)CCc2ccc(-c3ccccc3)o2)no1,17%,-28%,.,-2%,-26%,-17%
O=C(CNC(=O)c1ccc2ccccc2c1)OC(C(=O)Nc1cc(C(F)(F)F)ccc1Cl)c1ccccc1 (centres undefined),.,.,.,.,.,-18%
CCOC(=O)CSc1ccc(S(=O)(=O)N2CCCCC2)cc1[N+](=O)[O-],-6%,2%,-14%,?,-13%,?
Cc1ccc(C(=O)N[C@H](C(=O)OCc2cc(=O)n3c(n2)sc2ccccc23)C(C)C)cc1,31%,-6%,40µM*,8%,-7%,-15%
CCOC(=O)C1CCCN(C2CC(=O)N(c3ccc(C)c(C)c3)C2=O)C1 (centres undefined),30%,8%,-43%[59 µM],1%,-3%,-10%
C1CCN2C[C@@H]3C[C@@H](CN4CCCC[C@H]34)[C@H]2C1,.,29%,31%[21.5 µM],.,.,.
COc1ccc(CCn2nnnc2C2(c3ccc(C)cc3)CC2)cc1,.,.,-5%[59 µM],.,.,.
SMILES,HP1b binding inh,Sfp inh,G9a inh,BAZ2B block,PLK1 PBD inh,JMJD2A Tudor
O=C(NC1CCCC1)c1ccc2nc(-c3ccco3)c(-c3ccco3)nc2c1,79µM*,6.3µM*,5µM*,?,8.4µM*,28µM*
Oc1c(N=Nc2ccccc2)sc2ccccc12,-24%,1%,.,2µM*,-14%,?
COc1cccc(CN2CCNC(=O)C2CC(=O)NCCc2nc(C)c(C)s2)c1OC (centres undefined),48%,45µM*,6%[12.7 µM],-12%,-16%,-11%
Cc1c(NC(=O)c2ccc([N+](=O)[O-])o2)cccc1-c1nc2ncccc2o1,8%,6%,14%,3%,-6%,-10%
COc1ccccc1N1CCN(CC(O)COc2ccc(C)cc2C(C)(C)C)CC1 (centres undefined),?,.,14µM*,32µM*,.,?
CC(C)N=c1scc(-c2cccs2)n1/N=C/c1ccc(O)c(O)c1O,25µM*,11µM*,4µM*,32µM*,?,22µM*
O=C(O)c1cc(N2CCCCC2)ccn1,29%,.,.,.,2%,1.6µM*
CCN(C(=O)CSc1nnnn1-c1ccccc1)c1c(N)n(Cc2ccccc2)c(=O)[nH]c1=O,36%,-19%,13µM*,-6%,-8%,-13%
Cc1cccc(C)c1N1CCN(CCn2c(=S)[nH]c3ccccc3c2=O)CC1,30%,7%,.,2%,-7%,-14%
COc1ccc(OC)c(NC(=O)c2cc(S(=O)(=O)NCCc3ccc(Cl)cc3)ccc2F)c1,-6%,.,1%[59 µM],-2%,.,-28%
COC(=O)c1ccc(NC(=O)CC2C(=O)N(c3cccc(F)c3)C(=O)N2CC(C)C)cc1 (centres undefined),5%,.,-11%[59 µM],-11%,.,-14%
O=C(CC1C(=O)NCCN1Cc1cccc(Oc2ccccc2)c1)NCCn1cccn1 (centres undefined),23%,-8%,-1%,-4%,-12%,-20%
O=C(O)C1CCN(Cc2cccnc2)CC1,20%,22%,?,-32%,-4%,1%
NC(=S)Cc1nc(-c2ccccc2)cs1,?,56µM*,?,?,-19%,-30%
C#CCOCCOCCOCCNc1nc(N2CCN(C(=O)CCCCCCCCCCNC(=O)[C@H](CCCCN)n3cc(CCCC(=O)O)nn3)CC2)nc(N2CCN(C(=O)CCCCCCCCCCNC(=O)[C@@H]([C@H](C)O)n3cc(C)nn3)CC2)n1,-6%,.,2%[2.33 µM],-31%,-4%,?
COC(=O)c1ccc(-n2c(C)cc(C(=O)CSc3cccc[n+]3[O-])c2C)cc1,17%,11%,50µM*,-26%,-1%,-24%
COc1ccc(-c2nn(C)c3sc(C(=O)N4CCN(c5cccc(C)c5C)CC4)cc23)cc1OC,12%,.,-4%[59 µM],.,.,-20%
N#C/C(=C/c1cn(-c2ccccc2)nc1-c1cccc(S(=O)(=O)N2CCCC2)c1)C(=O)NCc1ccco1,-2%,-12%,50µM*,-34%,?,-18%
COC(=O)[C@@H]1[C@@H](C)N(CCc2cc(OC)c(OC)c(OC)c2)C(=O)N[C@H]1c1ccccc1,.,-14%,.,.,.,.
O=C(O)c1ccc(NC(=O)c2cn(-c3ccccc3)nc2-c2cccc(Cl)c2)cc1,4%,-5%,.,-6%,?,-22%
CCOn1c(=O)c(-c2cccs2)[n+]([O-])c2ccccc21,26%,-7%,9%[59 µM],-1%,?,-6%
